Compounds without any hit were thinned out: in the full panel of roughly 83,000, 20% have a hit.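 Compound tested at a single concentration for 48 hours in 96-well plates; a percent growth value below 10 was scored as active.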 Activity calls are given as the source filed them.
Assays:
Experiment in all cases: NCI-60 one-dose screen, 48 h (100 = growth as untreated, 0 = no growth, -100 = all killed)
Conditions in all cases: 10 µM unless noted
[1] = test system: HCT-15 colon
[2] = test system: HT29 colon
[3] = test system: SNB-75 CNS
[4] = test system: SNB-19 CNS
[5] = test system: PC-3 prostate
[6] = test system: SK-MEL-5 melanoma
[7] = test system: UACC-62 melanoma
[8] = test system: LOX IMVI melanoma
[9] = test system: SK-MEL-28 melanoma
[10] = test system: EKVX NSCLC
[11] = test system: SN12C renal
[12] = test system: UO-31 renal
[13] = test system: TK-10 renal
[14] = test system: ACHN renal
[15] = test system: CAKI-1 renal
[16] = test system: A498 renal
[17] = test system: CCRF-CEM leukemia
[18] = test system: MOLT-4 leukemia
[19] = test system: SK-MEL-2 melanoma
[20] = test system: U251 CNS

Measured: growth

CCCCCCCCCCCCC1CCC(=O)O1 (stereo not given)
inactive: [1] 91.7% | [2] 90.6% | [3] 95% | [4] 98.3% | [5] 95.8% | [6] 99.7% | [7] 98.5% | [8] 93.5% | [9] 96.4% | [10] 92.7% | [11] 98.9% | [12] 92.5% | [13] 102% | [14] 97.3% | [15] 91.6% | [16] 96.2% | [17] 105% | [18] 95.5%

COc1ccc(CNc2c3ccccc3nc3ccc(OC)cc23)cc1
active: [1] 5.34% | [2] -2.9% | [5] 5.53% | [8] -75.1% | [12] 6.24% | [16] -5.96% | [18] -0.147%
inactive: [3] 27.4% | [4] 22.7% | [6] 11.1% | [7] 42.6% | [9] 41.3% | [19] 40.9% | [10] 24.2% | [11] 20.8% | [13] 33.6% | [14] 10.2% | [15] 19.9% | [17] 19.4%

COc1cc(CN(CCC(O)N2CCCC2=O)Cc2ccc3c(c2)OCO3)cc(OC)c1OC (stereo not given)
inactive: [1] 97.5% | [2] 98.3% | [3] 93.7% | [4] 99.5% | [5] 89.5% | [6] 111% | [7] 101% | [8] 94.9% | [9] 117% | [11] 105% | [12] 78.1% | [13] 112% | [14] 100% | [15] 97.1% | [16] 118% | [17] 98.3% | [18] 85.2%

COc1cc(OC)c2sc(-c3ccc(-n4cncc4-c4ccc(OC)c(N)c4)cc3)nc2c1
inactive: [1] 73.9% | [2] 74.3% | [3] 81.8% | [20] 67.2% | [5] 50.4% | [6] 53.1% | [7] 85.6% | [8] 90.2% | [9] 104% | [19] 99.6% | [10] 64.5% | [11] 87% | [12] 60.6% | [13] 82.8% | [14] 90.4% | [15] 60.9% | [16] 77.8% | [17] 59.2% | [18] 58.3%

Fc1ccc(-c2cnc3nonc3n2)c(F)c1
inactive: [1] 78.3% | [2] 113% | [3] 96.4% | [20] 111% | [5] 73.3% | [6] 96.2% | [7] 87.6% | [8] 93.1% | [9] 101% | [19] 108% | [10] 108% | [11] 107% | [12] 89.1% | [13] 121% | [14] 95.2% | [15] 96.3% | [16] 80.9% | [17] 46.1% | [18] 77.6%

CN1C2CCC1/C(=C\c1ccc(Cl)cc1)C(=O)/C2=C/c1ccc(Cl)cc1
inactive: [1] 54.2% | [2] 47.1% | [3] 71.6% | [4] 64.1% | [5] 51.8% | [6] 66.9% | [7] 47.4% | [8] 35.1% | [9] 91.6% | [19] 56.7% | [10] 84.4% | [11] 63.2% | [13] 79% | [14] 75.7% | [15] 68% | [16] 78.5% | [17] 24.4% | [18] 16.4%

CNC1=C([N+](=O)[O-])C(c2ccccc2O)C(C#N)=C(c2cccs2)O1 (stereo not given)
inactive: [1] 88.5% | [2] 105% | [3] 84.2% | [4] 102% | [5] 97.7% | [6] 97% | [7] 89.3% | [8] 87.3% | [9] 93.3% | [19] 74.2% | [10] 97.2% | [11] 98.2% | [13] 100% | [14] 94.8% | [15] 78% | [16] 110% | [17] 85.4% | [18] 88.6%

O=C(N/N=C/c1ccc([N+](=O)[O-])cc1)c1ccccc1Nc1ccnc(C(F)(F)F)c1
inactive: [1] 89.9% | [2] 101% | [3] 77.2% | [4] 82.4% | [5] 72.9% | [7] 57.6% | [8] 78.2% | [9] 104% | [19] 58.5% | [10] 67.5% | [11] 83.9% | [12] 67.8% | [13] 83.4% | [14] 82.6% | [15] 76.4% | [17] 77.9% | [18] 86.3%
active: [6] -99%

O=C1CCCN1C(O)CCN(Cc1ccccc1)Cc1ccc(Cl)cc1 (stereo not given)
inactive: [1] 125% | [2] 98.4% | [3] 101% | [20] 102% | [5] 95.1% | [6] 106% | [7] 102% | [8] 97.2% | [9] 115% | [19] 101% | [10] 101% | [11] 101% | [12] 84.9% | [13] 109% | [14] 108% | [15] 97.3% | [16] 109% | [17] 91.7% | [18] 89.9%

COc1ccc(/C=C(\C#N)c2cc(OC)c(OC)c(OC)c2)cc1
inactive: [1] 15.2% | [3] 30.3% | [4] 43% | [5] 28% | [7] 36.2% | [8] 27% | [9] 56.6% | [19] 64.7% | [10] 54.7% | [11] 27.9% | [13] 74.1% | [14] 24.7% | [15] 41.4% | [17] 14.9%
active: [2] 6.29% | [6] -37.4% | [16] 7.06% | [18] 8.39%

Cc1nn(-c2ccccc2)c2nc3c(nc12)C1=NCCN1C(c1ccc(Cl)cc1)N3 (stereo not given)
inactive: [1] 66.4% | [2] 19% | [3] 62.1% | [4] 109% | [5] 55.1% | [6] 65.6% | [7] 84.8% | [8] 79.1% | [9] 73.3% | [11] 89.5% | [12] 59.2% | [13] 94.4% | [15] 82.6% | [16] 85.6% | [18] 47.3%

COc1cccc(/C=N\Nc2ccc([N+](=O)[O-])cn2)c1O
inactive: [1] 29.7% | [2] 99.1% | [3] 83.1% | [4] 50.9% | [5] 97.5% | [6] 49.8% | [7] 54.7% | [8] 36.9% | [9] 83.5% | [19] 77.1% | [10] 83.9% | [11] 55% | [12] 26.9% | [13] 73.5% | [14] 28.5% | [15] 27.8% | [16] 39.8% | [17] 79.3% | [18] 58%

CCN(CC)C(=O)O/N=C(/C)c1ccccc1
inactive: [1] 110% | [2] 102% | [3] 83% | [4] 99.6% | [5] 98.6% | [6] 94.2% | [7] 99.1% | [8] 91.1% | [9] 97.9% | [19] 102% | [10] 112% | [11] 100% | [12] 101% | [13] 87.2% | [14] 112% | [15] 115% | [17] 100% | [18] 109%

O=C(NCCN1CCCCC1)n1cc(-c2ccncc2)c(-c2ccc(Cl)c(O)c2)n1
inactive: [1] 86.6% | [2] 95.5% | [3] 78.9% | [4] 101% | [5] 84.6% | [6] 73.2% | [7] 37.9% | [8] 64.7% | [9] 37.5% | [19] 60.8% | [10] 114% | [11] 81.6% | [12] 55.4% | [13] 79.4% | [15] 109% | [16] 114% | [17] 87% | [18] 88.2%

CCn1c(Cc2ccccc2Nc2c(Cl)cccc2Cl)nnc1SCC(=O)Nc1cccc(OC)c1
inactive: [1] 78.9% | [2] 68.6% | [3] 86.2% | [20] 86.1% | [5] 56.1% | [6] 91.6% | [7] 33.6% | [8] 79.9% | [9] 96.4% | [19] 91.5% | [10] 77.7% | [11] 66.6% | [12] 68.6% | [13] 82.8% | [14] 88.7% | [15] 84.6% | [16] 40.9% | [17] 73.1% | [18] 54.3%

Cc1cccc(/C=N/n2c(-c3ccc(Cl)cc3)nc3c(Br)cc(Br)cc3c2=O)c1
inactive: [1] 70.5% | [2] 67.9% | [3] 45.9% | [4] 62% | [5] 21.4% | [6] 38.5% | [7] 35.5% | [8] 52.6% | [9] 60.7% | [19] 72.5% | [10] 52.3% | [11] 47.9% | [12] 41.8% | [13] 26.8% | [14] 13.5% | [15] 31.2% | [17] 75.6% | [18] 55.4%

— PubChem BioAssay (NCI)
